This is an account of results in PubChem BioAssay AID2405 (Southern Research Specialized Biocontainment Screening …, 2010).

Values without a mark were called inactive. The rule behind the calls is not given here.

The assay in a line: RSV cytopathic effect inhibition in HEp-2 – cell-based, probe candidates (AID 2405). The settings on record: HEp-2 cells, stronger effect = higher value; at 100 µM unless noted. A general note: Cytopathic effects are the visible damage that an infection or toxin causes in cultured cells.
Consider `Cc1ccc2nc3n(c(=O)c2c1)CCC3`, for which the maximum inhibition was 2%.

On to `OC1c2cc(Br)ccc2N=C2CCCN21` (stereo not drawn), for which the maximum inhibition was 13.5%.

For `OC1c2cc(Br)ccc2N=C2CCCCCN21` (stereo not drawn), the maximum inhibition is 1.05%. As for `COc1ccc(Cn2nc(C)cc2OC(=O)c2c(F)cccc2F)cc1`, the maximum inhibition was 1.12% [at 0.39 µM]. The result for `O=C(CSc1nc2ccccc2c(=O)n1-c1ccc(F)cc1F)Nc1ccc2c(c1)CCC2` reads 5.7% [at 25 µM]; that for `O=c1c2cccc(Cl)c2nc2n1CCC2`, 1.74% [at 50 µM]. Take `CCOC(=O)C1(Cc2ccccc2C(F)(F)F)CCN(C2CCN(C(C)=O)CC2)CC1`: the maximum inhibition was 1.32% [at 6.25 µM].

`CC1CC(C)CN(CCCNC(=O)c2cc3c(s2)-c2ccccc2OC3)C1` (stereo not drawn): the maximum inhibition was 1.49% [at 25 µM]. As for `CN(C)CCCN1c2ccc([N+](=O)[O-])cc2CCc2cc([N+](=O)[O-])ccc21`, the figure is 10.2% [at 50 µM]; as for `O=C(CSc1nc2ccccc2c(=O)n1-c1ccc(F)c(Cl)c1)Nc1ccc2c(c1)CCC2`, 6.32%; as for `COc1cccc(NC(=O)CSc2nc3ccccc3c(=O)n2-c2ccc(F)cc2)c1`, 48.3%. As for `COc1ccc(-c2csc(NC(=O)c3ccccc3Cl)n2)cc1`, the figure is 2.47% [at 12.5 µM]; as for `O=C(CSc1nc2ccccc2c(=O)n1-c1ccc(F)cc1F)Nc1ccc(N2CCOCC2)cc1`, 1.49%; as for `Cc1ccc2nc(SCC(=O)Nc3ccc4c(c3)CCC4)n(-c3ccccc3)c(=O)c2c1`, 47.5% [at 12.5 µM]. As for `COc1ccc(-c2csc(N(C)C(=O)c3ccccc3Cl)n2)cc1`, the figure is 2.66% [at 12.5 µM]; as for `O=c1c2cc(Br)ccc2nc2n1CC/C2=C/c1ccccc1`, 10.8%; as for `COc1ccc(-c2csc(N(CCCBr)C(=O)c3ccccc3Cl)n2)cc1`, 3.83% [at 50 µM]. Regarding `COc1cccc(C(NC(=O)c2ccccc2)c2ccc3cccnc3c2O)c1` (stereo not drawn), the maximum inhibition was 3.45% [at 12.5 µM]. As for `COc1ccc(Cn2nc(C)cc2OC(=O)c2c(F)ccc(C)c2F)cc1`, the figure is 1.16% [at 50 µM]; as for `COc1ccc(-c2csc(NC(=O)c3cccc(Cl)c3)n2)cc1`, 1.49% [at 25 µM]; as for `COc1ccc(-c2csc(N(C(=O)c3ccccc3Cl)C(C)C)n2)cc1`, 6.99% [at 25 µM]. As to `OC1c2cc(I)ccc2N=C2CCCN21` (stereo not drawn), the maximum inhibition is 0.75% [at 50 µM]. Consider `O=C(Nc1nc(-c2ccc(Cl)cc2)cs1)c1cccc(Cl)c1`, for which the maximum inhibition is 6.93% [at 25 µM]. The result for `CC1CCN(CCCNC(=O)c2cc3c(s2)-c2ccccc2OC3)CC1` reads 3.42% [at 50 µM]; that for `O=C(CSc1nc2cccc(I)c2c(=O)n1-c1ccccc1)Nc1ccc2c(c1)CCC2`, 5.17%; that for `O=c1c2cc([N+](=O)[O-])ccc2nc2n1CCC2`, 1.3%. `O=[N+]([O-])c1ccc2c(c1)C(O)N1CCCC1=N2` (stereo not drawn): the maximum inhibition is 2.6% [at 12.5 µM].

With `O=C(CSc1nc2ccc(F)cc2c(=O)n1-c1ccccc1)Nc1ccc2c(c1)CCC2`, the maximum inhibition was 14.7%.
